Experiment [1] can be described thus: qHTS assay to identify small molecule antagonists of the estrogen related receptor (ERR) signaling pathway from Tox21 library - cell viability counter screen (AID 1224834). Note: nearly all actives have a fitted effect of over 30% in size. Note: potency is the fitted concentration of half-maximal effect. Summed up: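 ERR reporter cells were plated 6 h before compound addition, then exposed to test compounds in DMSO for 17.5 h at 37 C. Viability was read as CellTiter-Fluor fluorescence after a 30-minute incubation at 37 C.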

In experiment [2] the target is Luciferin 4-monooxygenase (Photinus pyralis) (UniProt P08659). Briefly: qHTS assay to identify small molecule inhibitors of firefly luciferase (AID 1224835). Note: nearly all actives have a fitted effect of over 25% in size. Note: potency is the fitted concentration of half-maximal effect. The essentials: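 Inhibition of purified Photinus luciferase is measured by luminescence. Substrate levels (D-luciferin, ATP) sit at their KM values. Each compound is tested in a concentration series.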
Sequence of Luciferin 4-monooxygenase (Photinus pyralis) (P08659 whole entry, looked up): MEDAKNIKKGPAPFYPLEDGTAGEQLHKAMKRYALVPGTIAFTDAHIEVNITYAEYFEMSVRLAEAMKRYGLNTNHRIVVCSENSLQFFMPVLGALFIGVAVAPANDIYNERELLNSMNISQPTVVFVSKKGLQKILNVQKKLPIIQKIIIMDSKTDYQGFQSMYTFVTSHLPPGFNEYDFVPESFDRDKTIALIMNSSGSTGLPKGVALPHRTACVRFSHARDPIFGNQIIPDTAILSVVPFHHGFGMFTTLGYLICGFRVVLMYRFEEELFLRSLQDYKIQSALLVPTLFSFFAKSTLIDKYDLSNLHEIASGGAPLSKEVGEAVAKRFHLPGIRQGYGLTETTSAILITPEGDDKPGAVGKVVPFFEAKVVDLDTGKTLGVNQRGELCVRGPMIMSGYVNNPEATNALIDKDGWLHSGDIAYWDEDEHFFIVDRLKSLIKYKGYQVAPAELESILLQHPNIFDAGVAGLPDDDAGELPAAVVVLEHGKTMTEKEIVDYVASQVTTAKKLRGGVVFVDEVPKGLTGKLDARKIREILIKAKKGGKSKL
Experiment [3] is described as follows: qHTS assay to identify small molecule agonists of the constitutive androstane receptor (CAR) signaling pathway - cell viability counter screen (AID 1224836). Note: nearly all actives have a fitted effect of over 45% in size. Note: potency is the fitted concentration of half-maximal effect. Summed up: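 23 h treatment, 37 C, 5% CO2. Cell line: HepG2 stably expressing hCAR with a CYP2B6-2.2kb construct. Co-treatment: PK11195, 0.75 uM final. Read-out: CellTiter-Fluor fluorescence intensity.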

Experiment [4] is described as follows: qHTS assay to identify small molecule antagonists of the constitutive androstane receptor (CAR) signaling pathway - cell viability counter screen (AID 1224837). Note: nearly all actives have a fitted effect of over 45% in size. Note: potency is the fitted concentration of half-maximal effect. The essentials:
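HepG2 cells stably expressing hCAR and a CYP2B6-2.2kb reporter were plated and pre-incubated 4 hr at 37 C/5% CO2, then given compounds at 15 concentrations plus 50 nM CITCO (final). After 23 hr, viability was read by CellTiter-Fluor fluorescence.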

In experiment [5] the target is Nuclear receptor subfamily 1 group I member 3 (Homo sapiens) (UniProt Q14994). Description: qHTS assay to identify small molecule antagonists of the constitutive androstane receptor (CAR) signaling pathway (AID 1224838). Note: nearly all actives have a fitted effect of over 40% in size. Note: potency is the fitted concentration of half-maximal effect. The essentials: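 HepG2 cells stably co-transfected with hCAR and a CYP2B6-2.2kb luciferase reporter were seeded 4 h before compound addition at 15 concentrations. Cells were stimulated with 50 nM CITCO (final) for 24 h at 37 C; luciferase luminescence was then read.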
Sequence of Nuclear receptor subfamily 1 group I member 3 (Homo sapiens) (Q14994 whole entry, looked up): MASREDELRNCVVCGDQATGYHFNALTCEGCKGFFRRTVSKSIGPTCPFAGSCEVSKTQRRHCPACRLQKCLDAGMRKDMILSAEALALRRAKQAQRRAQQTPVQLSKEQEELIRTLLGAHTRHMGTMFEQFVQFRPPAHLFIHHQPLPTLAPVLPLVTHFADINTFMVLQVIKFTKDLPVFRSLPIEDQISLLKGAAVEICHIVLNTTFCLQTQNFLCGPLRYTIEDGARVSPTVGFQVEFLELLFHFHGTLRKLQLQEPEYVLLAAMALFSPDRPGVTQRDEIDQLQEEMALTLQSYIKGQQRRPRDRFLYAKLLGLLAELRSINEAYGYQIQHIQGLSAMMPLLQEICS

Experiment [6] shares this target. Description: qHTS assay to identify small molecule agonists of the constitutive androstane receptor (CAR) signaling pathway (AID 1224839). Note: nearly all actives have a fitted effect of over 15% in size. Note: potency is the fitted concentration of half-maximal effect. Summed up: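 Compounds tested at 15 concentrations on HepG2 cells stably harbouring hCAR and CYP2B6-2.2kb reporter constructs, co-treated with PK11195 (0.75 uM final), 24 h at 37 C; luminescent reporter signal quantified.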
Experiment [7] can be described thus: qHTS assay to identify small molecule antagonists of the estrogen related receptor signaling pathway with the pleiotropic PPARgamma coactivator (PGC) from Tox21 10K library - cell viability counter screen (AID 1224840; active = well fitted cell-killing curve with a large enough effect in the repeat runs, not every such curve was filed as active; note: nearly all actives have a fitted effect of over 40% in size; note: potency is the fitted concentration of half-maximal effect). Summed up: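 PGC/ERR cells were seeded at 2,000 cells/well and left 6 hours at 37 C/5% CO2 before pin-tool addition of compounds in DMSO. After 17.5 hours at 37 C, CellTiter-Fluor was added and fluorescence read 30 minutes later.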

The nature of experiment [8]: qHTS assay to identify small molecule agonists of the estrogen related receptor signaling pathway with the pleiotropic PPARgamma coactivator (PGC) (AID 1224823). Summed up:
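Steps: plate PGC/ERR cells at 2,000 cells/well; incubate 6 h, 37 C/5% CO2; pin-transfer compounds (DMSO); incubate 18 h, 37 C; add One-Glo; 30 min RT; read luminescence.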

The nature of experiment [9]: qHTS assay to identify small molecule antagonists of the estrogen related receptor signaling pathway with the pleiotropic PPARgamma coactivator (PGC) from Tox21 10K library (AID 1224841; call rule not given here; note: actives are mostly falling curves and most rising ones were filed inactive; nearly all actives have a fitted effect of over 50% in size; note: potency is the fitted concentration of half-maximal effect). The essentials: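 PGC/ERR reporter cells were seeded at 2,000 cells/well and held 6 hours at 37 C/5% CO2 before pin-tool addition of compounds in DMSO. After 18 hours at 37 C, One-Glo was added and luminescence read after 30 minutes at room temperature.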

Experiment [10] can be described thus: qHTS assay to identify small molecule agonists of the estrogen related receptor signaling pathway with the pleiotropic PPARgamma coactivator (PGC) from Tox21 10K library (AID 1224842). Note: nearly all actives have a fitted effect of over 15% in size. The essentials:
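Luminescence from One-Glo (30 min, room temperature) measured after PGC/ERR cells had 18 h at 37 C with pinned compound (23 nL in DMSO). Cells had been seeded at 2,000 per well and pre-incubated 6 h.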

Several values for one entry are separate records, joined by “and”; a condition that tells them apart may be missing. Equal values may be shown once. Records with an inconclusive call do not appear. Some structures have more than one record in an assay (separate samples or runs), and their calls can disagree. Activity calls are given as the source filed them. Unless noted, calls come from the whole dose curve; as a rule, active = well fitted curve in the direction sought with a large enough effect in the repeat runs; inconclusive = weak or mixed curves; inactive = no such curve, though single readings can be large; an effect the other way counts as inactive or inconclusive.

With `C=CCc1ccc(O)c(OC)c1`, the Potency entry in [1], in [2], in experiment [3], in experiment [4], in experiment [5] and in experiment [6] was “inactive” each time. The Potency entry in experiment [7] is “inactive”.

`CN(N=O)C(=O)N[C@@H]1[C@@H](O)[C@H](O)[C@@H](CO)O[C@@H]1O`: the Potency result in experiment [1], in experiment [2], in experiment [3], in experiment [4], in experiment [5] and in experiment [6] was “inactive” throughout. Besides, the Potency result in [7] was “inactive”.

With `NC(=O)c1cccnc1`, the Potency entry in experiment [1], in experiment [2], in experiment [3], in experiment [4], in experiment [5] and in [6] was “inactive” throughout. In addition, the Potency result in [7] is “inactive”.

`NC(CO)(CO)CO`: the Potency result in experiment [1], in experiment [2], in [3], in experiment [4], in experiment [5] and in experiment [6] was “inactive” throughout. Moreover, in [7], the Potency result is “inactive”.

As to `C1=CC2C3C=CC(C3)C2C1` (stereo unspecified), the result in experiment [8] was inactive. Besides, the Potency result in [2], in experiment [4], in experiment [6], in experiment [7] and in [10] was “inactive” each time. Besides, in experiment [9], the Potency was 60 µM (active).

Consider `COc1ccc(OC(F)(F)F)cc1CN[C@H]1CCCN[C@H]1c1ccccc1`, for which the Potency is 54.5 µM (active) in experiment [1]; 61.1 µM (active) in experiment [3]; 54.5 µM (active) in experiment [4]; 54.5 µM (active) in [5]; 54.5 µM (active) in experiment [7]. In addition, the Potency entry in [2] and in experiment [6] was “inactive” in each case.

Take `COc1ccc2c(c1)c(CC(=O)O)c(C)n2C(=O)c1ccc(Cl)cc1`: the outcome in [8] was inactive. The Potency entry in experiment [1], in experiment [2], in [3], in experiment [4], in [5] and in experiment [6] was “inactive” in each case. Moreover, the Potency entry in [7] and in experiment [10] was “inactive” in each case. Moreover, the Potency in experiment [9] is 30.8 µM (active) and inactive.

As for `Cn1c(=O)c2c(ncn2C)n(C)c1=O`, the call in experiment [8] was inactive. In addition, the Potency in experiment [1] is 55.1 µM (active) and inactive. Further, the Potency result in [5], in experiment [6], in [7] and in experiment [10] was “inactive” throughout.

Regarding `CC(=O)C(=O)O`, the Potency result in experiment [1], in experiment [2], in experiment [3], in [4], in experiment [5] and in [6] was “inactive” each time. For the same compound, in experiment [7], the Potency entry was “inactive”.

`Cc1cc(=O)oc2cc(O)ccc12`: the Potency result in [1], in [2], in experiment [3], in experiment [4], in [5] and in experiment [6] was “inactive” each time. In addition, the Potency result in [7] is “inactive”.

With `CC/C(=C(\c1ccccc1)c1ccc(OCCN(C)C)cc1)c1ccccc1`, the Potency in experiment [1] was 54.4 µM (active) and 54.9 µM (active) and 61.1 µM (active).

For `CCCCOC(=O)c1ccc(O)cc1`, the Potency result in experiment [1], in [3], in experiment [4], in experiment [5] and in [7] was “inactive” each time. The Potency is 80.7 µM (active) and 63.3 µM (active) and inactive in experiment [2]; 55.1 µM (active) and 30.6 µM (active) and inactive in experiment [6].

Consider `Cc1cn([C@H]2C=C[C@@H](CO)O2)c(=O)[nH]c1=O`, for which the Potency result in experiment [1], in [2], in experiment [3], in [4], in [5] and in [6] was “inactive” in each case. Further, in [7], the Potency entry was “inactive”.

For the compound `CC(=O)CCC(=O)O`, the Potency result in [1], in experiment [2], in experiment [3], in [4], in experiment [5] and in experiment [6] was “inactive” each time. Moreover, the Potency entry in [7] is “inactive”.

Take `CN(C)CCOC(C)(c1ccccc1)c1ccccn1` (stereo unspecified): the call in experiment [8] was inactive. For the same compound, the Potency entry in [1], in experiment [2], in experiment [3], in [4], in [5] and in experiment [6] was “inactive” in each case. Besides, the Potency result in experiment [7], in [9] and in experiment [10] was “inactive” each time.

As to `Nc1ccc(O)c([N+](=O)[O-])c1`, in experiment [8], the compound was called inactive. Moreover, the values for the Potency in experiment [1], in experiment [2] and in experiment [5] were 21.7 µM (active), 79.6 µM (active) and 12.2 µM (active), respectively. In [9], the Potency entry is “inactive”.

For `CCCCNC(=O)NS(=O)(=O)c1ccc(C)cc1`, the compound was called inactive in experiment [8]. In addition, the Potency entry in experiment [1], in experiment [2], in experiment [3], in [4], in [7] and in experiment [9] was “inactive” in each case. Further, the Potency entry in experiment [10] is “inactive”.

Take `Nc1c2c(nc3ccccc13)CCCC2`: the result in [8] was inactive. Besides, the Potency result in experiment [1], in experiment [2], in experiment [3], in [4], in [6] and in experiment [7] was “inactive” throughout. Moreover, the Potency result in experiment [9] and in experiment [10] was “inactive” in each case. The Potency in experiment [5] was 54.5 µM (active) and 43.3 µM (active) and inactive.

Take `O=C(O)c1ccccc1`: the Potency entry in experiment [1], in experiment [2], in [3], in experiment [4], in [5] and in experiment [6] was “inactive” in each case. Also, the Potency entry in experiment [7] was “inactive”.

As to `CCCc1cc(=O)[nH]c(=S)[nH]1`, the Potency result in experiment [1], in experiment [2], in experiment [3], in [4], in [5] and in [6] was “inactive” each time. Moreover, the Potency entry in experiment [7] was “inactive”.

For the origin of these results see PubChem BioAssay (Tox21).
